# From ChEMBL document CHEMBL1157539, “Thousands of chemical starting points for antimalarial lead identification” (Nature, 2010)
# Tested on: Plasmodium falciparum
# Assay: GSK_TCMDC: Inhibition of Plasmodium falciparum 3D7 in whole red blood cells, using parasite LDH activity as an index of growth. Test compounds present at 2uM
# Assay type: functional
row,SMILES,Inhibition
1,O=C(N[C@@H](Cc1ccccc1)CN1CCC(Oc2ccc(F)cc2)CC1)c1ccc(OCCCN2CCCCC2)cc1.O=C(O)C(F)(F)F,100%
2,COc1cc(OC)c2c(C)cc(NCCCN3CCOCC3)nc2c1,99%
3,CN(C)CCCN(C)C(=O)c1cc2cc(-c3ccccc3)ccc2n1S(=O)(=O)c1ccccc1.Cl,98%
4,O=C(NCCc1cccc(F)c1)c1cc(Br)cc(N2CCN(c3ccncc3)CC2)c1.O=C(O)C(F)(F)F,100%
5,Cc1cccc2nc(-c3ccc(-c4cccc(NC(=O)C(C)CN(C)C)c4)cc3)[nH]c12 (stereo not given),99%
6,COc1ccc(CCNC(C)Cc2ccc(C(=O)Nc3ccc(CC(C)NCCc4cccc(Cl)c4)cc3)cc2)cc1 (stereo not given),100%
7,CCCC(C)Nc1nc(C)cc(N[C@@H](CC(C)C)C(=O)Nc2ccc(OC)cc2)n1.O=C(O)C(F)(F)F (stereo not given in full),98%
8,CCCCc1cc(N2CCC(NC(C)=O)C2)nc(Nc2ccc(C)cc2)n1 (stereo not given),95%
9,CC1(C)N=C(N)N=C(N)N1OCCCCON1C(N)=NC(N)=NC1(C)C,97%
10,CN(C)c1nc(NCc2ccccc2)nc(N/N=C/c2cc([N+](=O)[O-])ccc2O)n1,100%
11,CCC(N)(C#Cc1ccc(-c2c(C)[nH]c(C)c(Br)c2=O)cc1)CC,97%
12,O=C(Nc1cc(F)cc(F)c1)N1CCOC(CCN2CCC3(CCc4ccccc43)CC2)(c2ccc(Cl)c(Cl)c2)C1 (stereo not given),100%
13,Fc1ccc(-c2nc(NCc3cccc(C(F)(F)F)c3)nn2-c2cccc(C(F)(F)F)c2)cc1C(F)(F)F,90%
14,O=C(O)C(F)(F)F.c1cc(-c2ccc(CN3CCCC3)cc2)cc(-c2nc3ccccc3[nH]2)c1,100%
15,O=C(Nc1cccc([N+](=O)[O-])c1)Nc1ccc(Cl)c(C(F)(F)F)c1,96%
16,CC(C)C[C@@H]1C(=O)N[C@H](C2Cc3ccccc3C2)C(=O)N1[C@@H](C(=O)O)c1ccc(F)cc1F,98%
17,O=C(NC(=O)c1ccccc1)NC1CCN(c2ccnc3cc(Cl)ccc23)C1.O=C(O)C(F)(F)F (stereo not given),100%
18,CCN(CC)CCCCOc1ccc2c(c1)C(=O)c1cc(OCCCCN(CC)CC)ccc1-2.Cl,100%
19,Cc1cc(CNCC(CCNc2cc(=O)c3ccccc3[nH]2)NCc2cc(Br)cc(Br)c2)oc1C (stereo not given),98%
20,Br.CCc1c(CCNCCCCCCNCCc2ccc(Br)cc2)ccc(O)c1O,95%

row,SMILES,Inhibition
1,CCCCCCCc1ccc(-c2c(C)[nH]c(C)c(Cl)c2=O)cn1,99%
2,COc1ccc2nc3cc(Cl)ccc3c(Nc3ccc(O)c(CN4CC5CCC(CC5)C4)c3)c2c1.Cl,100%
3,Cc1cc2cc(/C=C/C(=O)NC3CCC(CCN4CCc5ccc(C#N)cc5CC4)CC3)ccc2[nH]1.Cl (stereo not given),85%
4,O=C(Nc1ccc(-c2ccccc2)cc1)Nc1cccc(OCCN2CCCC2)c1.O=C(O)C(F)(F)F,94%
5,O=C(NCCCCCCNCc1ccc(-c2ccccc2)cc1)Nc1ccc(Cl)c(Cl)c1,90%
6,CCC(COCc1ccc(Cl)cc1)N(C)CCN(C)C(CC)COCc1ccc(Cl)cc1.Cl (stereo not given),95%
7,CCN(CC)CC#Cc1ccc2[nH]c(C)c(Cl)c(=O)c2c1,96%
8,Cl.N#Cc1ccc2c(c1)CCN(CCC1CCC(NC(=O)/C=C/c3ccc(F)c4ccccc34)CC1)CC2 (stereo not given),95%
9,CN1CCC(C(=O)Nc2cccc(-c3ccc(-c4nc5ccccc5[nH]4)cc3)c2)CC1,82%
10,CCCCCC(C)N/C(=N/c1ccccc1Br)Nc1ccc([N+](=O)[O-])cc1O (stereo not given),99%
11,NC1CCN(CCNCc2cccc(-c3ccc(-c4nc5cc(C(F)(F)F)ccc5[nH]4)cc3)c2)C1.O=C(O)C(F)(F)F (stereo not given),98%
12,O=C(O)C(F)(F)F.c1ccc(CN2CCC(NCc3ccccc3-c3ccc(CNCc4ccc5c(c4)OCO5)cc3)CC2)cc1,100%
13,COc1ccc(C(=O)NC2CCN(c3ccnc4cc(Cl)ccc34)C2)cc1.O=C(O)C(F)(F)F (stereo not given),100%
14,CC(C)N1CCC(N(Cc2ccc(-c3ccc(C(F)(F)F)cc3)cc2)C(=O)Cn2c(CCc3cccc(F)c3F)nc(=O)c3cccnc32)CC1.O=C(O)C(O)C(O)C(=O)O,100%
15,COc1ccc(CNC2CCCC2)cc1-c1ccc(S(=O)(=O)NCCN2CCCC2)s1.O=C(O)C(F)(F)F,96%
16,N#Cc1ccc2[nH]cc(C(=O)CCCCCN(Cc3ccccc3)Cc3ccccc3)c2c1,93%
17,COc1ccc(-c2cccc(NC(=O)c3cccc(C#N)c3)c2)cc1CN1CCC(O)CC1.O=C(O)C(F)(F)F,97%
18,COc1ccc2nc3cc(Cl)ccc3c(NCc3ccccc3)c2c1.Cl,100%
19,Cc1ccc(CNC(=O)[C@H](CC(C)C)Nc2cc(C)nc(Nc3ccccc3)n2)cc1.O=C(O)C(F)(F)F,97%
20,CCn1c(-c2nonc2N)nc2c(-c3cc4ccccc4s3)ncc(C(=O)N3CCC(N)C3)c21.O=C(O)C(F)(F)F (stereo not given),98%
